Screening data deposited in PubChem BioAssay by National Center for Advancing Translational Sciences (NCATS).
hERG WT inh = blocks the wildtype human KCNH2 potassium channel; Q12809; U2OS, BacMam KCNH2, thallium flux FluxOr; active compounds read low; activity change, % at 1.84 µM; 340,000 compounds, 0.37% hits; AID 720551;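 active = maximum activity change below -70%; inconclusive = maximum activity change between -70% and -50%; inactive = maximum activity change above -50%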; also: % is scaled to controls: 0 for no effect and ±100 for the full control effect
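U2OS cells transduced with wild-type KCNH2 virus are loaded with FluxOr dye for 45 min, and thallium flux is measured in kinetic reads before and after stimulation buffer. Rate constants are normalized to DMSO controls.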
TRPV1 PAM = human TRPV1 potentiation. potentiation, % at 8.33 µM. 320,000 compounds, 0.02% hits. Q8NER1. TRPV1-expressing cells, Fluo-8 calcium influx, capsaicin EC20 potentiation; in the data active = potentiation above about 80%; inconclusive = between about 30% and that limit; also: 0% is about no effect
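Fluo-8 calcium influx in TRPV1-expressing cells, kinetic read (ex 480/em 520 nm). Compound added and read 3 min for agonist activity, followed by capsaicin at EC20 final and 2 min further read for enhancement.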
KCNH2 3.1 block = KCNH2 3.1 (human) potassium channel inhibition; activity change, % (tested at about 1.8 µM); 340,000 compounds, 0.95% hits; U2OS KCNH2 3.1, thallium flux FluxOr; active compounds read low;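 active = maximum activity change below -70%; inconclusive = maximum activity change from -70% to -50%; inactive = maximum activity change above -50%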;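 also: thallium influx rate constant from kinetic fluorescence after stimulation buffer; % is scaled to controls: 0 for no effect and ±100 for the full control effect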
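Measured as rate of thallium-driven FluxOr signal in transduced U2OS cells carrying the 3.1 channel, read kinetically for 2 min upon stimulation; values are rate constants scaled to DMSO control wells.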
TRPV1 agonist = human TRPV1 agonism | Q8NER1 | TRPV1-expressing cells, Fluo-8 calcium influx, agonist mode | activation, % at 8.33 µM | 320,000 compounds, 0.19% hits | AID 540275; in the data active = activation above about 80%; inconclusive = between about 30% and that limit; also: 0% is about no effect
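Fluo-8 calcium influx in TRPV1-expressing cells, kinetic read (ex 480/em 520 nm). Compound added and read 3 min for agonist activity, followed by capsaicin at EC20 final and 2 min further read for enhancement.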
* marks the source's active call; other numbers are inactive results. Hits are enriched below; roughly 1.3% of the tested compounds scored in any of these assays.

How did Cc1ccsc1C(=O)C1CCCN(Cc2cc(F)ccc2-n2cccn2)C1 (stereo unspecified) do in these assays?
hERG WT inh: 0; TRPV1 PAM: 2; KCNH2 3.1 block: -81*; TRPV1 agonist: 0

How did O=C(Nc1ccc(CN2CCCCC2)cc1)c1sc2ccccc2c1Cl do in these assays?
hERG WT inh: -2; TRPV1 PAM: -5; KCNH2 3.1 block: -100*; TRPV1 agonist: 4

Results for Cc1cc(C(=O)Nc2ccccc2C)n(-c2ccccc2)n1 ?
hERG WT inh: -3; TRPV1 PAM: 2; KCNH2 3.1 block: -2; TRPV1 agonist: -5

How did COc1cccc(NC(=O)CSc2nnc3ccc(-c4ccncc4)nn23)c1 do in these assays?
hERG WT inh: 16; TRPV1 PAM: -18; KCNH2 3.1 block: -10; TRPV1 agonist: -3

What do the screens show for `CC(C)c1ccc(NC(=O)CSc2n[nH]c(=O)n2Cc2ccco2)cc1`?
hERG WT inh: -1; TRPV1 PAM: 2; KCNH2 3.1 block: -88*; TRPV1 agonist: inconclusive

How did COc1ccccc1OCCN(C#N)c1nc(N(C)C)nc(N(C)C)n1 do in these assays?
hERG WT inh: 1; TRPV1 PAM: -21; KCNH2 3.1 block: -84*; TRPV1 agonist: 18

What do the screens show for `CCN1CCN(C(=O)/C(=C/c2cccs2)NC(=O)c2ccc(C)c(C)c2)CC1`?
hERG WT inh: -100*; TRPV1 PAM: -5; KCNH2 3.1 block: 12; TRPV1 agonist: 3

How did CCc1cccc(NC(=O)C2CCCN(c3ncnc4c3nc3n4CCCCC3)C2)c1 (stereo unspecified) do in these assays?
hERG WT inh: -13; TRPV1 PAM: -3; KCNH2 3.1 block: -12; TRPV1 agonist: inconclusive

Results for Cc1noc(C)c1CSCC(=O)N1CCN(c2ccc([N+](=O)[O-])cc2)CC1 ?
hERG WT inh: 27; TRPV1 PAM: -12; KCNH2 3.1 block: -73*; TRPV1 agonist: 7

What do the screens show for `CCCN(CCC)CC(O)COc1ccc([N+](=O)[O-])cc1` (stereo unspecified)?
hERG WT inh: -75*; TRPV1 PAM: 6; KCNH2 3.1 block: inconclusive; TRPV1 agonist: -7

What do the screens show for `CCn1cnc2c([N+](=O)[O-])c(NS(=O)(=O)c3ccc(C)cc3)ccc21`?
hERG WT inh: -3; TRPV1 PAM: 19; KCNH2 3.1 block: 5; TRPV1 agonist: -4

How did CCOC(=O)N1CCC(=NNS(=O)(=O)c2cccc([N+](=O)[O-])c2)CC1 do in these assays?
hERG WT inh: -1; TRPV1 PAM: -29; KCNH2 3.1 block: -71*; TRPV1 agonist: 0

Results for Cc1ccc(C)c(Nc2cc(C)nc3ccccc23)c1 ?
hERG WT inh: 33; KCNH2 3.1 block: -9

What do the screens show for `Cc1ccc(NC(=O)c2ccc(C)cc2)cc1`?
hERG WT inh: -4; TRPV1 PAM: 5; KCNH2 3.1 block: -9; TRPV1 agonist: 81*

How did C=CCc1ccccc1OCC(O)CN(CC)CC (stereo unspecified) do in these assays?
hERG WT inh: 24; TRPV1 PAM: 5; KCNH2 3.1 block: 11; TRPV1 agonist: -1

Results for O=C(CSc1n[nH]c(-c2ccncc2)n1)Nc1ccccc1C(F)(F)F ?
hERG WT inh: -5; TRPV1 PAM: -3; KCNH2 3.1 block: -12; TRPV1 agonist: 1

What do the screens show for `CCOc1ccccc1NC(=O)c1ccc(OCC)c([N+](=O)[O-])c1`?
hERG WT inh: 2; TRPV1 PAM: -3; KCNH2 3.1 block: -19; TRPV1 agonist: 14

What do the screens show for `CCC(=O)N1CCN(c2ccccc2NC(=O)Cc2ccc(Cl)cc2)CC1`?
hERG WT inh: 24; TRPV1 PAM: 3; KCNH2 3.1 block: -30; TRPV1 agonist: 2

Results for Oc1ccc2ccccc2c1C=Nc1ccccc1Br ?
hERG WT inh: -22; TRPV1 PAM: 10; KCNH2 3.1 block: 5; TRPV1 agonist: -1

What do the screens show for `Cc1ccc(/C=N/Nc2cc(C)nc(NCc3ccccc3)n2)cc1`?
hERG WT inh: 26; TRPV1 PAM: -16; KCNH2 3.1 block: -80*; TRPV1 agonist: -1

How did COc1ccc(/C=N/N2CCN(Cc3ccccc3)CC2)cc1 do in these assays?
hERG WT inh: 6; TRPV1 PAM: -10; KCNH2 3.1 block: 23; TRPV1 agonist: 3

What do the screens show for `CN(C)c1ccnc(Nc2ccccc2)c1C#N`?
hERG WT inh: -10; TRPV1 PAM: -1; KCNH2 3.1 block: -90*; TRPV1 agonist: -5
